Assay outcomes (PubChem)
Sampled rows, rich in hits. Any-hit rate of the full collection: about 9.4%.
Pf growth 48h – inhibits P. falciparum growth in the first generation, 48 h | P. falciparum luciferase growth in erythrocytes, 48 h | Potency, µM (titrated, usually from 28.7 µM), usual class: inhibitors | actives 5.9% (n = 310,000)
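In quantitative HTS format, infected erythrocytes bearing luciferase-reporter parasites were treated for a single generation at 37 C. Luminescence after adding detection reagent served as the growth measure.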
AMA1-RON2 inh – disrupts binding of P. falciparum AMA1 to RON2. AID 720542. AlphaScreen AMA1-biotinylated RON2 peptide binding. Potency, µM (series often up to 58.2 µM), actives largely listed as inhibitors. actives 0.2% (n = 360,000); also: nearly all actives have a fitted effect of over 45% in size
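AMA1 (3D7) with his tag at 25 nM final met compounds first, then biotinylated RON2 peptide at 25 nM; detection used donor plus acceptor beads, 10 µg/mL apiece, read by AlphaScreen after 30 min at room temperature.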
SARS PLpro yeast-1 – SARS-CoV PLP inhibition in yeast. S. cerevisiae expressing SARS-CoV PLpro, growth rescue. Potency, µM (series often up to 32.9 µM), hits mostly activators. actives 0.19% (n = 330,000); calls by dose curve; also: nearly all actives have a fitted effect of over 55% in size
Pf growth 96h – inhibits malaria parasite growth, 96 h | P. falciparum luciferase reporter growth, 96 h | Potency, µM (top dose mostly 28.7 µM), usual class: inhibitors | actives 6.9% (n = 320,000) | AID 504834
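Compounds incubated with erythrocytes infected by luciferase-expressing P. falciparum (2% hematocrit, 0.05% parasitemia final) for 96 hours, 37 C in 5% CO2. Growth inhibition scored as decreased luciferase luminescence.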
SARS PLpro yeast-2 – Inhibits SARS-CoV PLP in yeast, hit validation | shares compounds with SARS PLpro yeast-1 | AID 652038 | yeast expressing SARS-CoV PLpro, growth phenotype rescue | calls only | actives 19% (n = 1,000); call rule not given here
Numbers stand for hits; - = inactive; ? = inconclusive; . = not tested or not shown; + = active, no number; ! = repeats disagree; [ ] = another dose, or the depositor's remark. Unless noted, calls follow the shape of the dose curve; as a rule, active = well fitted curve in the direction sought with a large enough effect; inconclusive = small, poorly fitted or top-dose-only effect, or another doubt; inactive = no such curve, though single readings can be large; an effect the other way counts as inactive or inconclusive.

SMILES	Pf growth 48h	AMA1-RON2 inh	SARS PLpro yeast-1	Pf growth 96h	SARS PLpro yeast-2
Cn1c(=O)c(Cc2ccccc2)c(O)c2ccccc21	-	-	10µM	.	?
COc1cccc(OCC(O)CN2CCN(CCN3C(=O)c4cccc5cccc(c45)C3=O)CC2)c1 (stereo unspecified)	?	-	-	-	.
Cn1c2cc(C#N)sc2c2cnn(Cc3ccc(F)cc3)c(=O)c21	-	.	5.62µM!	-	-
COC(=O)c1ccc2c(=O)n(NC(=O)C(c3ccccc3)c3ccccc3)c(=S)[nH]c2c1	.	-	?	-	-
CCN1CCN(CCC(=O)Nc2cc(C)ccc2C)CC1	-	-	-	?	.
CCCCN1CNC(=S)N(Cc2ccccc2)C1	-	-	?	9.3µM	-
COc1cccc(C(=O)Nc2nc(-c3ccccc3)c(-c3ccccc3)o2)c1	-	-	?	-	+
COc1ccc(NC(=O)CN2CCOCC2)cc1S(=O)(=O)N1CCCCC1	-	-	?	-	-
COc1cc(S(=O)(=O)Nc2cccnc2)ccc1F	-	-	-	-	.
Cc1nnc2n(-c3ccccc3)c(=O)c3c4c(sc3n12)COC(C)(C)C4	-	-	?	-	-
COc1ccccc1NS(=O)(=O)c1ccc(NC(=O)N2CCCCC2)cc1	-	-	-	-	.
Cc1csc(N/N=C/c2ccc(O)c([N+](=O)[O-])c2)n1	.	-	10µM	?	+
COCCCNC(=O)c1c(NC(=O)C2COc3ccccc3O2)sc2c1CCCC2 (stereo unspecified)	.	-	?	?	-
Cc1sc2ncnc(N/N=C/c3ccccc3O)c2c1C	2.94µM	-	1.12µM	-	?
COc1ccc(Cl)c(CNC[C@H]2O[C@@H](n3cnc(C(N)=O)n3)[C@H](O)[C@@H]2O)c1	.	-	.	.	.
CC(=O)Nc1ccc(NC(=O)C(C)OC(=O)c2c(NC(C)=O)sc(C)c2C)cc1 (stereo unspecified)	-	-	?	?	-
O=C(NNC(=O)c1cc(Cl)ccc1O)c1ccc(NS(=O)(=O)c2cccs2)cc1	-	-	?	-	?
Nc1nc2n(n1)C(=O)CC(c1ccc(Cl)cc1)N2 (stereo unspecified)	-	-	-	-	.
Cc1ccc(CNC(=O)c2cncc(Br)c2)cc1	-	-	-	-	.
Cc1nn(Cc2ccccc2)c(C)c1/C=N/NC(=O)CNc1cccc(C(F)(F)F)c1	?	-	11µM	?	-
Cc1c(C(=O)N2CCN(S(=O)(=O)c3ccc(F)cc3)CC2)oc2ccccc12	-	-	?	?	-
CC(=O)Nc1ccc(N2C(=O)CC(N3CCN(Cc4ccc5c(c4)OCO5)CC3)C2=O)cc1 (stereo unspecified)	-	-	-	?	.
CC1CCC(N(C)C(=O)CN2C(=O)NC(c3ccccc3)(c3ccccc3)C2=O)CC1 (stereo unspecified)	.	-	.	.	.
CC(C)(Cc1ccc(O)cc1)NC(=O)c1ccccc1	-	-	-	-	.
CNC(=O)N(C1=NCCCCC1)c1ccc(Br)cc1	?	-	.	?	-
SMILES	Pf growth 48h	AMA1-RON2 inh	SARS PLpro yeast-1	Pf growth 96h	SARS PLpro yeast-2
CC(=NC(C)C)C1=C(O)CCC1=O	-	-	?	-	-
Cc1cc(-c2n[nH]c(=S)n2CC(C)C)cs1	-	-	?	-	+
COc1cc(/C=C/C(=O)O)ccc1OS(=O)(=O)c1cc(Br)ccc1C	?	-	10µM	?	-
CC1CC(C)CN(S(=O)(=O)c2ccc3c(c2)NC(=O)C(C)C(=O)N3)C1 (stereo unspecified)	-	-	-	-	.
CC(C)NC(=O)C(=O)NCC(c1ccc2c(c1)OCO2)N1CCOCC1 (stereo unspecified)	-	-	-	-	.
Cc1cc(/C=C2/NC(=O)N(Cc3ccccc3F)C2=O)c(C)n1C(C)C	?	-	?	10.4µM	-
Cc1cc(C)cc(C(=O)N(c2ccccn2)C(C)c2ccco2)c1 (stereo unspecified)	.	-	?	-	-
C/C=C/c1ccc(OCCCNC(C)CC)c(OC)c1 (stereo unspecified)	.	20µM	22µM	-	-
COc1ccc(N(CC(=O)Nc2nccs2)S(=O)(=O)c2c(C)nn(C)c2C)cc1	.	-	?	?	-
CCCOC(=O)c1ccc(NC(=O)c2cc(Cl)ccc2OC)cc1	-	-	-	?	.
CCn1nnc(-c2ccccc2NS(=O)(=O)c2ccc(S(=O)(=O)N(C)C3CCCCC3)cc2)n1	.	-	?	?	+
Cc1ccc(SC(C)C(=O)Nc2c(C)n(C)n(-c3ccccc3)c2=O)cc1 (stereo unspecified)	-	-	?	.	+
Cc1c(C(=O)Nc2ccc(F)cc2)oc2ccc(S(=O)(=O)N3CCCC3)cc12	-	-	-	-	.
CCCCCC(=O)N1C[C@@H](O)[C@H](n2cc(-c3ccc(F)cc3)nn2)C[C@@H]1c1ccc(OC)cc1	.	-	.	.	.
Cc1ccc(O)c(N=NC2=C(O)CC(C)(C)CC2=O)c1	?	-	17.8µM	?	+
CN(C)NC(=S)Nc1ccc(Cl)cc1	.	-	11.2µM	-	+
Nc1cc(Cl)nc(N/N=C/c2c(O)ccc3ccccc23)n1	?	-	2.51µM	?	-
O=C(Nc1ccc(S(=O)(=O)Nc2ccccc2F)cc1)N1CCCCC1	-	-	?	?	+
Cc1ccc(OCCn2c(=O)sc3ccccc32)cc1	-	-	-	?	.
Cc1ccc(SCCC(=O)Nc2c(C)n(C)n(-c3ccccc3)c2=O)cc1	.	-	?	-	-
Cc1cccc(NC(=S)NCC2CCCO2)c1 (stereo unspecified)	-	-	?	.	-
OCCC1CN(Cc2ccc3ncccc3c2)CCN1Cc1ccccc1 (stereo unspecified)	-	-	-	?	.
CCCCCC(=O)Nc1cccc(C2=NOC3(C2)C[C@@H](C(N)=O)N(C(=O)Cc2ccc([N+](=O)[O-])cc2)C3)c1 (stereo partly specified)	?	-	-	?	.
COc1ccc2c(c1)OC[C@H]1[C@H]2N2C(=O)CN(Cc3ccc(C)cc3)C(=O)[C@@]2(C)[C@H]1c1ccccc1	?	-	11.2µM	?	-
O=C(NC(=S)Nc1ccccn1)c1ccco1	-	-	3.16µM	-	-
SMILES	Pf growth 48h	AMA1-RON2 inh	SARS PLpro yeast-1	Pf growth 96h	SARS PLpro yeast-2
CCOc1cc(/C=N/NC(=O)C2CCCC2)ccc1O	-	-	-	-	.
CCCCN1CC(=O)N2[C@H]3c4ccc(OC)cc4OC[C@@H]3[C@H](c3ccccc3)[C@]2(C)C1=O	2.08µM	-	?	7.38µM	-
CCOc1ccccc1Nc1nnc(SCc2nnc(-c3cc(OC)c(OC)c(OC)c3)o2)s1	?	-	?	?	-
CCCc1cc(C(=O)NCc2cccs2)no1	.	-	-	?	.
CC(/C=C(\C)Nc1ccccc1)=Nc1ccccc1	-	-	-	-	.
Cc1cccc(C)c1NC(=O)CSc1nnc(-c2ccncc2)n1Cc1ccco1	.	-	-	-	.
COc1ccccc1C(=O)NCC(=O)OC(C)C(=O)NC(=O)NC1CCCCC1 (stereo unspecified)	.	-	?	-	-
Cc1cccc(C)c1NC(=S)NN1CCN(C)CC1	.	-	?	-	+
Cc1ccc(CC(=O)O/N=C(\N)c2cccc([N+](=O)[O-])c2)cc1	-	-	.	14.7µM	-
COc1cc2nc(CN3C(=O)c4ccccc4C3=O)oc(=O)c2cc1OC	-	-	22µM	-	-
CN(C(=O)CSc1nc2c(c(=O)[nH]1)CCC2)c1ccccc1	-	-	-	-	.
CCC1(c2ccccc2)CN(C)C1=O (stereo unspecified)	.	-	.	.	.
